# According to the supplement of paper PMC9135407:
# Values joined by “and” are separate entries in the source; they are usually repeats but may differ in a detail not shown here. Identical values can stand only once. Counter-ions that a name gives are not always drawn. In all, about 5,800 compounds went through this assay and about 620 (11%) showed activity. What follows is part of a selection rich in actives, with near analogues and random picks from the rest. Unmarked numbers belong to inactive results.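 The calls were made as follows: active = score above a cut-off or among the top three wells of a plate; in these data no inactive exceeds 0.85.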
# System: primary human hepatic stellate cells (donor 1)
# Assay: scaled lipid accumulation score (0 = DMSO-like, 1 = nortriptyline-like); higher = stronger HSC inactivation (lipid re-accumulation), active = hit call of the paper
# Settings: 48 h
# [1] = library stock concentration: 3.33 mM
# [2] = library stock concentration: 10 mM
# [3] = library stock concentration: 80 uM
# [4] = library stock concentration: 400 uM
# [5] = library stock concentration: 2 mM
# [6] = library stock concentration: 1 mM
smiles,measurement,setting,value
c1cncc(CN2CCC(n3ncc4c(N5CCOCC5)nc(-c5ccc6[nH]ccc6c5)nc43)CC2)c1,scaled lipid accumulation score,[1],1.19 (active)
same,scaled lipid accumulation score,[2],1.19 (active)
COC(=O)Nc1ccc(-c2nc(N3CCOCC3)c3cnn(C4CCN(C(=O)OC)CC4)c3n2)cc1,scaled lipid accumulation score,[1],≤ 0
same,scaled lipid accumulation score,[2],≤ 0
CNC(=O)Nc1ccc(-c2nc(N3CC4CCC(C3)O4)c3cnn(C4CCC5(CC4)OCCO5)c3n2)cc1,scaled lipid accumulation score,[3],≤ 0
same,scaled lipid accumulation score,[4],0.006
same,scaled lipid accumulation score,[5],≤ 0
same,scaled lipid accumulation score,[1],≤ 0
same,scaled lipid accumulation score,[2],0.733 and 0.772
CN(C)[C@@H]1C(O)=C(C(=O)NCNCCCC[C@H](N)C(=O)O)C(=O)[C@@]2(O)C(O)=C3C(=O)c4c(O)cccc4[C@@](C)(O)[C@H]3C[C@@H]12 [Lymecycline],scaled lipid accumulation score,,0.003
C[C@@H](N)c1ccc(C(=O)Nc2ccnc3[nH]ccc23)cc1,scaled lipid accumulation score,[3],≤ -0.009
same,scaled lipid accumulation score,[4],≤ -0.009
same,scaled lipid accumulation score,[5],0.069
C[C@@H](N)c1ccc(C(=O)Nc2ccnc3[nH]ccc23)cc1.Cl.Cl,scaled lipid accumulation score,[2],1.13 (active)
CC(C)(C)OC(=O)Nc1cccc2[nH]ccc12 [(1H-Indol-4-yl)-Carbamic Acid tert-butyl ester],scaled lipid accumulation score,[6],≤ 0
CCCCCCCCCCCCCC=CC(O)C(COP(=O)(O)O)NC(=O)CCCCCCC (configuration not stated) [C-8 Ceramide-1-phosphate],scaled lipid accumulation score,[6],≤ 0
Nc1nc(F)nc2c1ncn2[C@@H]1O[C@H](COP(=O)(O)O)[C@@H](O)[C@@H]1O [Fludarabine Phosphate],scaled lipid accumulation score,[1],0.514
same,scaled lipid accumulation score,[2],0.748
CN1CCN(C(c2ccccc2)c2ccccc2)CC1 [Cyclizine 2HCl],scaled lipid accumulation score,[1],≤ 0
same,scaled lipid accumulation score,[2],0.742
CN1CCN(C(c2ccccc2)c2ccc(Cl)cc2)CC1 (configuration not stated) [Chlorcyclizine hydrochloride],scaled lipid accumulation score,,0.377
same,scaled lipid accumulation score,library stock concentration: 5.9 mM,0.391
CN1CCN(C(c2ccccc2)c2ccccc2)CC1 [Cyclizine],scaled lipid accumulation score,library stock concentration: 7.5 mM,0.186
same,scaled lipid accumulation score,[2],0.521
CN1CCCN(C(c2ccccc2)c2ccc(Cl)cc2)CC1.Cl.Cl (configuration not stated) [Homochlorcyclizine dihydrochloride],scaled lipid accumulation score,,0.879 (active)
CN1CCN(C(c2ccccc2)c2ccccc2)CC1 [Cyclizine hydrochloride],scaled lipid accumulation score,,0.648
[Cl-].[Li+] [Lithium Chloride],scaled lipid accumulation score,[2],≤ -0.07
COC(=O)C1=C(C)NC(C)=C(C(=O)OC)C1c1cccc(NC(=O)NCCCN2CCC(c3cccc(OC)c3)CC2)c1,scaled lipid accumulation score,[2],0.68
COc1cc(N2CCN(C)CC2)ccc1Nc1nc(N)c(C(=O)c2c(Cl)cccc2Cl)s1,scaled lipid accumulation score,[3],0.02
same,scaled lipid accumulation score,[4],≤ -0.009
same,scaled lipid accumulation score,[5],0.155
same,scaled lipid accumulation score,[2],0.8
CC1CCN(c2cc(N3CCN(C)CC3)ccc2NC(=O)c2cc(C#N)c[nH]2)CC1 [listing 1 of 2 here],scaled lipid accumulation score,[3],0.044
same,scaled lipid accumulation score,[4],≤ -0.016
same,scaled lipid accumulation score,[5],≤ -0.016
CC1CCN(c2cc(N3CCN(C)CC3)ccc2NC(=O)c2cc(C#N)c[nH]2)CC1 [listing 2 of 2 here],scaled lipid accumulation score,[2],1.32 (active)
"CCCC/C=C/C=C/C=C/CCCCCCCC(=O)OC [9(Z),11(E),13(E)-Octadecatrienoic Acid methyl ester]",scaled lipid accumulation score,[6],≤ 0
CC(=O)c1cc2c(cc1O)OC(C)(C)C=C2 [Eupatoriochromene],scaled lipid accumulation score,[2],0.066
Nc1ncnc2c1c(-c1cccc(OCc3ccccc3)c1)cn2[C@H]1C[C@H](CN2CCCC2)C1,scaled lipid accumulation score,[1],1.09 (active)
C=CC(=O)N1CCC[C@@H](n2nc(-c3ccc(Oc4ccccc4)cc3)c3c(N)ncnc32)C1,scaled lipid accumulation score,[3],≤ -0.009
same,scaled lipid accumulation score,[4],0.313
same,scaled lipid accumulation score,[5],0.033
same,scaled lipid accumulation score,[1],≤ 0
same,scaled lipid accumulation score,[2],≤ 0 and 0.22
Nc1ncnc2c1c(-c1cccc(OCc3ccccc3)c1)cn2C1CC(CN2CCC2)C1 (configuration not stated),scaled lipid accumulation score,[3],0.167
same,scaled lipid accumulation score,[4],0.351
same,scaled lipid accumulation score,[5],0.67
same,scaled lipid accumulation score,[2],0.657
Nc1ncnc2c1c(-c1ccc(Oc3ccccc3)cc1)cn2C1CCCC1,scaled lipid accumulation score,[2],≤ -0.07
Nc1ncnc2c1c(-c1cccc(OCc3ccccc3)c1)cn2C1CC(CN2CCCC2)C1 (configuration not stated),scaled lipid accumulation score,[2],0.36
Nc1ncnc2c1c(-c1cccc(OCc3ccccc3)c1)cn2[C@H]1C[C@@H](CN2CCC2)C1,scaled lipid accumulation score,[1],0.894 (active)
same,scaled lipid accumulation score,[2],1.01 (active)
